# Glyco luc inh – N-linked glycosylation inhibition; D54 ERlucT glycosylation luciferase reporter, 24 h; percent of 100 nM tunicamycin response; 360,000 tested, 0.23% active; reporter increase, % at 12.5 µM;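 active = mean luciferase reporter signal, scaled so untreated is 0 and the glycosylation-blocking control 100, at or above a set limit in every replicate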;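 note: luciferase carries N-glycosylation sites so blocking glycosylation raises the light; 0% = median of neutral control wells and 100% = median of 100 nM tunicamycin wells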
# RAD52 inh – RAD52 (human) annealing inhibition; P43351; inhibition, % at 18.7 µM; 360,000 tested, 0.46% active; AID 651710; recombinant RAD52 DNA annealing, FRET fluorescence;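 active = every replicate showing at least 50% inhibition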
# PvdQ inh – blocks Pseudomonas aeruginosa PvdQ acylase activity | purified PvdQ acylase, fluorescence plate reader | inhibition, % at 10 µM | 340,000 tested, 0.063% active | AID 488965; in the data active = inhibition above about 30%, passing the limit was not always enough;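 note: 0% = vehicle neutral wells and 100% = reference inhibitor wells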
# RAD54 branch – inhibitors of human RAD54 branch migration; 360,000 tested, 0.14% active; RAD54 Holliday junction branch migration, FAM/BHQ fluorescence; inhibition, % at 10.4 µM; Q92698;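 active = mean normalized replicate activity at least 40 and at least half of replicates scoring 40 or more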;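 note: 0% = median of neutral control wells and 100% = median of positive control wells; inhibitors cause a drop in the FAM fluorescence signal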
# Target sequence (Q92698 whole entry, looked up): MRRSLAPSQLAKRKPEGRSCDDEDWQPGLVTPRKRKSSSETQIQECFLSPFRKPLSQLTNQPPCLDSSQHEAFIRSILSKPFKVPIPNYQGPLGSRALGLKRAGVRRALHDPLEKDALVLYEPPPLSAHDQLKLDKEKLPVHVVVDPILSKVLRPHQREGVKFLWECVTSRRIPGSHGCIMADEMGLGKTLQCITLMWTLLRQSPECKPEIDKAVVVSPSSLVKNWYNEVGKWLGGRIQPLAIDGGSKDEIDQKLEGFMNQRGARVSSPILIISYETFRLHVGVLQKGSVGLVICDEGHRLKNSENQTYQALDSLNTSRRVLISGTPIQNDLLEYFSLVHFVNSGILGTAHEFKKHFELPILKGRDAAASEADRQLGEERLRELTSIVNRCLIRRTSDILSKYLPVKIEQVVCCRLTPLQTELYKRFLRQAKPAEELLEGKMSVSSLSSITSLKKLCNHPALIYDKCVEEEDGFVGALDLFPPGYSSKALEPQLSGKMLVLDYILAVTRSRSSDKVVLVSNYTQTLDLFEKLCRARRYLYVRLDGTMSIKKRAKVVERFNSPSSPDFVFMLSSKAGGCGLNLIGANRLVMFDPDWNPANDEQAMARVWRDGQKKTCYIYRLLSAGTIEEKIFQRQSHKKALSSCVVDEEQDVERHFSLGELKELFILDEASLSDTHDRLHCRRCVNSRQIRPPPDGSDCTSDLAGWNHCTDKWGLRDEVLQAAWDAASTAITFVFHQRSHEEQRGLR
# CFTR F508del cor – correctors of CFTR F508del function in bronchial epithelial cells; AID 720511; 350,000 tested, 0.36% active; CFBE cells, YFP halide quenching; stimulated with forskolin plus potentiator P3; % fluorescence drop versus neutral controls; activity (quench increase), % at 7.58 µM;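 active = mean added fluorescence quench of at least 8% versus neutral control, with both replicates also reaching 8%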;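 note: cells transiently co-express mutant CFTR-F508del with the halide-sensitive YFP; corrector assay measuring rescue of mutant channel to the surface after 24 h compound exposure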
# dFosB activator – activators of mouse delta FosB homodimer. AID 493131. 340,000 tested, 0.99% active. purified delta FosB, TAMRA-CDK5 oligo fluorescence polarization; percent of positive-control signal above neutral wells. activation, % at 25 µM. P13346;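 active = mean activation above about 17%, with every replicate also reaching it, limit read from the data, passing the limit was not always enough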
# DNA binder FP – DNA binding artifact in RAD52 counter-screen; shares compounds with RAD52 inh; Salmon sperm DNA/acridine orange FP displacement; AC50, µM; 1,000 tested, 8% active; AID 652128;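 active = fitted half-maximal concentration for signal loss at or below twice the highest dose tested, in every separate run, actives reach about 64 µM in these data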
# The depositor's hits bear a star; i = inactive; ? = inconclusive; . = no result shown; ! = a repeat was not active. Hits are enriched below; roughly 1.5% of the tested compounds scored in any of these assays.
SMILES,Glyco luc inh,RAD52 inh,PvdQ inh,RAD54 branch,CFTR F508del cor,dFosB activator,DNA binder FP
COc1ccc(NC(=O)CCN2CCN(c3ccc(F)cc3)CC2)cc1,1.1,-8.2,3.5,-5.7,-18.2,0.0,i
Cc1cc(N2CCN(C)CC2)nc2ccc(NC(=S)N3CCN(c4ccc(Cl)cc4)CC3)cc12,0.6,89.6*,-10.4,19.6,-3.7,9.6,i
Cc1ccc2sc(N(CCCN(C)C)C(=O)c3ccc(S(=O)(=O)N(C)Cc4ccccc4)cc3)nc2c1C,-10.5,59.6*,-6.4,-5.0,-7.8,15.6,i
CN(C)CC#Cc1ccc([C@@H]2[C@H]3CN(C(=O)Cc4cccnc4)CC(=O)N3[C@H]2CO)cc1,.,-3.9,.,.,-2.6,.,.
CCCNC(=O)C[C@@H]1CC[C@H]2[C@H](COc3ccc(NC(=O)C4CCOCC4)cc3C(=O)N2C)O1,.,-2.5,.,-1.6,-1.9,.,.
CC(=O)Nc1cccc(-c2cc(N3CCN(CCO)CC3)n3nccc3n2)c1,0.3,56.7*,.,-2.9,-0.8,.,i
CC[C@@H](C)[C@@H]1CN([C@@H](CN2CCC[C@H]2CN2C(N)=NC[C@H]2CC(C)C)C(C)C)C(=N)N1CCc1ccc(Cl)c(Cl)c1,-2.6,50.3*,-1.7,14.0,-3.4,9.9,i
O=C(Cc1ccccc1)N1CC(=O)N2[C@H](CO)[C@H](c3ccc(C#CCc4ccccc4)cc3)[C@H]2C1,.,-5.4,.,.,2.1,.,.
CCN1CCN(c2cc(C)c3cc(NC(=O)c4cccs4)ccc3n2)CC1,-2.9,62.9*,8.9,29.7,1.3,3.2,i
COc1cc(CNC(C)(C)CO)cc(Br)c1OCc1ccc(Cl)cc1Cl,3.1,55.5*,-3.5,.,.,-30.4,i
Cc1nn(C)c(Cl)c1CN1CCC(CO)(CCOc2ccccc2)CC1,-1.4,-8.8,12.1,3.7,-1.3,1.0,.
O=C(C[C@@H]1CC[C@@H]2[C@H](COC[C@H](O)CN2Cc2ccccc2F)O1)N[C@@H]1CCN(Cc2ccccc2)C1,.,-19.0,.,-1.2,0.3,.,.
COc1ccc(-n2nc(C(=O)Nc3ccc4c(c3)OCO4)c3c4ccccc4n(C)c3c2=O)cc1,0.7,.,-2.6,1.5,.,6.2,.
Nc1nc(N)c2cc(Sc3ccc(Cl)cc3)ccc2n1,-8.1,84.6*,.,13.8,3.3,.,i
COc1ccc(/C=C2\Sc3ccc(C(=O)NCCCN4CCCC4)cc3N(C)C2=O)cc1OC,-4.3,66.2*,11.1,24.4,4.3,-27.8,i
CCCNC(=O)N1CC2(C1)[C@@H](c1ccccc1)[C@@H](CO)N2CC1CCOCC1,.,0.2,.,.,-0.8,.,.
CCOc1cccc2sc(N(CCCN(C)C)C(=O)c3ccc(S(=O)(=O)N(CC)Cc4ccccc4)cc3)nc12,-3.0,65.0*,-9.8,-3.7,-1.4,4.5,i
CC(=O)c1cccc(NC(=O)COC(=O)c2cccc(N3C(=O)c4ccccc4C3=O)c2)c1,-0.1,-24.6,-3.0,4.5,-4.5,0.5,.
Cc1noc(C)c1NC(=O)N(C)C[C@@H]1Oc2ccc(NC(=O)Nc3ccc4c(c3)OCO4)cc2C(=O)N([C@@H](C)CO)C[C@H]1C,.,4.5,.,5.3,-2.4,.,.
Cc1cc(C)c2sc(N(CCCN(C)C)C(=O)c3ccc(Br)s3)nc2c1,0.0,57.6*,-4.9,5.8,0.7,-38.0,i
Cc1ccccc1-c1ccc(C2[C@H]3CNC[C@@H]2N3C(=O)Nc2ccc(Cl)cc2)cc1 (stereo partly specified),.,.,.,.,-1.6,.,.
O=C(NCCCN1CCCC1)c1ccc2c(c1)N(Cc1ccccc1F)C(=O)c1ccccc1S2=O (stereo unspecified),-4.3,14.7,-7.5,.,-2.4,-0.1,.
C[C@H](O)C#Cc1cnc2c(c1)C(=O)N([C@H](C)CO)C[C@H](C)[C@@H](CN(C)C(=O)CN1CCOCC1)O2,.,-6.3,.,1.0,1.5,.,.
Cc1c(C)n(C)c2ccc(C(=O)NCCCN3CCN(C)CC3)cc12,0.1,74.2*,-14.2,9.7,1.4,-5.9,i
CCCCCCCCCCCCCCCC[n+]1ccccc1,-11.5,92.8*,-6.0,55.2*,2.2,-148.0,?
SMILES,Glyco luc inh,RAD52 inh,PvdQ inh,RAD54 branch,CFTR F508del cor,dFosB activator,DNA binder FP
Cc1cc(N2CCNC[C@@H]2C)ccc1N1CCN(Cc2ccccc2)[C@@H](C)C1,.,50.7*,.,.,-1.5,.,i
Cc1cc(N2CCN(C)CC2)nc2ccc(NC(=S)N3CCCCC3)cc12,-2.0,71.2*,-6.6,43.0,-1.4,-3.9,i
CNC(=O)C[C@H]1CC[C@@H]2[C@H](COc3ccc(NC(=O)Nc4c(C)noc4C)cc3C(=O)N2C)O1,.,.,.,-5.8,1.0,.,.
OC(c1ccccc1)(c1ccccc1)C1CCN(CCCOc2ccc3c(c2)CCCC3)CC1,.,51.3*,.,.,-0.9,.,i
CN1CCN(C2CCN(Cc3ccc(O)c4ncccc34)CC2)CC1,3.0,91.8*,-14.6,16.2,-2.8,4.9,i
C[C@H]1CN([C@@H](C)CO)C(=O)c2cc(C3=CCCC3)cnc2O[C@H]1CN(C)C(=O)C1CCC1,.,-10.4,.,4.2,-1.1,.,.
C[C@H](CO)N1C[C@H](C)[C@@H](CN(C)Cc2ccc(Oc3ccccc3)cc2)Oc2ccc(NC(=O)CCC(F)(F)F)cc2CC1=O,.,.,.,7.8,-2.0,.,.
CCC[C@@H](CN1CCC[C@H]1CN1C(N)=NC[C@H]1CC(C)C)N1C[C@@H](Cc2ccccc2)N(CCc2ccc(Cl)c(Cl)c2)C1=N,3.6,64.9*,0.4,16.6,-0.7,3.1,i
Cc1cc(N2CCN(C)CC2)nc2ccc(NC(=S)N3CCCCCC3)cc12,-0.6,51.8*,-12.7,18.4,-0.3,1.6,i
CCCc1nnc(NC(=O)c2cc3ccccc3oc2=O)s1,1.1,.,-13.9,2.1,.,-6.4,.
COc1ccc(NC(=O)NNC(=O)COc2ccc3cc(Br)ccc3c2)cc1,-0.3,-6.0,-11.5,-1.3,1.1,4.8,.
C[C@H]1CN([C@@H](C)CO)C(=O)c2cc(-c3ccc(C(=O)N(C)C)cc3)cnc2O[C@@H]1CN(C)C(=O)c1ccncc1,.,-15.9,.,7.7,-0.4,.,.
CCNC(=O)[C@@H]1[C@@H](CO)[C@@H]2Cn3c(cccc3=O)[C@@H]2N1Cc1ccccc1Cl,.,0.3,.,-32.9,-0.1,.,.
COc1ccccc1NC(=O)c1ccc(Br)o1,-0.6,.,-12.7,-2.2,.,6.4,.
O=C1Nc2cc(C(=O)NCCCN3CCCC3)ccc2S/C1=C\c1ccccc1,-7.9,84.2*,-12.6,10.2,1.5,6.8,i

# Compound activity from PubChem.
